Reference: PubChem BioAssay AID1159580 (chemical genetic matrix, 2015)
In all, about 5,500 compounds went through this assay and about 2,000 (36%) were called active. Inconclusive results (about 18%) are left out. Cut-off read from the data, not from the text of the source: active = normalized growth mostly below about 0.91 (no sharp cut-off); inconclusive = no clear call, values can overlap the other calls; inactive = mostly above about 0.92. Some of the results follow.

Experiment: chemical genetic growth profiling, strain panel (AID 1159580);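 note: tested at 20 µM; growth read once vehicle control cultures reached saturation at 30 °C; 1 = growth at the plate median or of vehicle wells; lower values mean less growth of the strain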
Conditions: growth OD

Measured: normalized growth

C[C@]12C=CC(=O)C=C1CCC1C2[C@@H](O)C[C@@]2(C)C1CC[C@]2(O)C(=O)CO (stereo not given in full)
inactive: S. cerevisiae deletion strains, locus YJR075W, strain HOC1, active compounds read low 0.993 | S. cerevisiae deletion strains, locus YKL009W, strain mrt4, active compounds read low 0.976 | S. cerevisiae deletion strains, locus YKL068W, active compounds read low 0.991 | S. cerevisiae deletion strains, locus YKL085W, strain MDH1 (second series), active compounds read low 0.98 | S. cerevisiae deletion strains, locus YKL085W, strain MDH1, active compounds read low 0.98 | S. cerevisiae deletion strains, locus YKL160W, strain elf1, active compounds read low 0.981 | S. cerevisiae deletion strains, locus YKL190W, strain CNB1, active compounds read low 0.996 | S. cerevisiae deletion strains, locus YKR001C, strain vps1, active compounds read low 0.991 | S. cerevisiae deletion strains, locus YKR026C, strain gcn3, active compounds read low 0.997 | S. cerevisiae deletion strains, locus YKR091W, strain srl3, active compounds read low 0.999 | S. cerevisiae deletion strains, locus YLL001W, strain dnm1, active compounds read low 0.978 | S. cerevisiae deletion strains, locus YLL026W, active compounds read low 0.995 | S. cerevisiae deletion strains, locus YLL041C, strain sdh2, active compounds read low 0.989 | S. cerevisiae deletion strains, locus YLR027C, strain aat2, active compounds read low 0.995 | S. cerevisiae deletion strains, locus YLR039C, strain RIC1, active compounds read low 0.974 | S. cerevisiae deletion strains, locus YLR058C, strain SHM2, active compounds read low 0.994 | S. cerevisiae deletion strains, locus YLR102C, strain apc9, active compounds read low 0.98 | S. cerevisiae deletion strains, locus YLR113W, strain HOG1, active compounds read low 1.01 | S. cerevisiae deletion strains, locus YLR221C, strain rsa3, active compounds read low 1.01 | S. cerevisiae deletion strains, locus YLR258W, strain gsy2, active compounds read low 0.991 | S. cerevisiae deletion strains, locus YLR262C, strain YPT6 (second series), active compounds read low 0.992 | S. cerevisiae deletion strains, locus YLR262C, strain YPT6, active compounds read low 0.991 | S. cerevisiae deletion strains, locus YLR268W, strain sec22, active compounds read low 0.948 | S. cerevisiae deletion strains, locus YLR320W, strain mms22, active compounds read low 0.97 | S. cerevisiae deletion strains, locus YLR330W, strain CHS5, active compounds read low 0.99 | S. cerevisiae deletion strains, locus YLR342W, strain FKS1 (second series), active compounds read low 0.979 | S. cerevisiae deletion strains, locus YLR342W, strain FKS1, active compounds read low 0.997 | S. cerevisiae deletion strains, locus YLR357W, strain rsc2, active compounds read low 0.989 | S. cerevisiae deletion strains, locus YLR370C, strain arc18, active compounds read low 0.988 | S. cerevisiae deletion strains, locus YLR371W, strain rom2, active compounds read low 0.964 | S. cerevisiae deletion strains, locus YLR384C, strain iki3, active compounds read low 0.991 | S. cerevisiae deletion strains, locus YLR418C, strain cdc73, active compounds read low 0.98 | S. cerevisiae deletion strains, locus YML016C, strain PPZ1, active compounds read low 0.988 | S. cerevisiae deletion strains, locus YML032C, strain rad52, active compounds read low 0.972 | S. cerevisiae deletion strains, locus YML120C, strain ndi1, active compounds read low 0.984 | S. cerevisiae deletion strains, locus YML124C, strain tub3, active compounds read low 0.989 | S. cerevisiae deletion strains, locus YMR058W, strain fet3, active compounds read low 0.996 | S. cerevisiae deletion strains, locus YMR078C, strain ctf18, active compounds read low 0.974 | S. cerevisiae deletion strains, locus YMR125W, strain sto1, active compounds read low 0.99 | S. cerevisiae deletion strains, locus YMR129W, active compounds read low 0.993 | S. cerevisiae deletion strains, locus YMR205C, strain PFK2, active compounds read low 0.998 | S. cerevisiae deletion strains, locus YMR223W, strain ubp8, active compounds read low 1 | S. cerevisiae deletion strains, locus YMR231W, strain pep5, active compounds read low 0.991 | S. cerevisiae deletion strains, locus YMR307W, strain GAS1, active compounds read low 0.893 | S. cerevisiae deletion strains, locus YNL067W, strain RPL9B, active compounds read low 1 | S. cerevisiae deletion strains, locus YNL071W, strain lat1, active compounds read low 1 | S. cerevisiae deletion strains, locus YNL128W, strain TEP1, active compounds read low 0.983 | S. cerevisiae deletion strains, locus YNL183C, strain NPR1, active compounds read low 0.973 | S. cerevisiae deletion strains, locus YNL209W, strain ssb2, active compounds read low 0.998 | S. cerevisiae deletion strains, locus YNL233W, strain BNI4, active compounds read low 0.996 | S. cerevisiae deletion strains, locus YNL248C, strain rpa49, active compounds read low 0.993 | S. cerevisiae deletion strains, locus YNL250W, strain rad50, active compounds read low 0.967 | S. cerevisiae deletion strains, locus YNL271C, strain bni1, active compounds read low 0.982 | S. cerevisiae deletion strains, locus YNL298W, strain CLA4, active compounds read low 0.98 | S. cerevisiae deletion strains, locus YNL307C, strain MCK1, active compounds read low 0.979 | S. cerevisiae deletion strains, locus YNL322C, strain KRE1 (second series), active compounds read low 1 | S. cerevisiae deletion strains, locus YNL322C, strain KRE1, active compounds read low 0.993 | S. cerevisiae deletion strains, locus YNR049C, strain mso1, active compounds read low 0.995 | S. cerevisiae deletion strains, locus YNR052C, strain pop2, active compounds read low 0.988 | S. cerevisiae deletion strains, locus YOL006C, strain TOP1, active compounds read low 1.04 | S. cerevisiae deletion strains, locus YOL012C, strain htz1 0.96 | S. cerevisiae deletion strains, locus YOL147C, strain pex11, active compounds read low 0.983 | S. cerevisiae deletion strains, locus YOR001W, strain rrp6, active compounds read low 0.975 | S. cerevisiae deletion strains, locus YOR061W, strain CKA2, active compounds read low 0.986 | S. cerevisiae deletion strains, locus YOR069W, strain VPS5, active compounds read low 0.99 | S. cerevisiae deletion strains, locus YOR070C, strain gyp1, active compounds read low 1 | S. cerevisiae deletion strains, locus YOR080W, strain dia2, active compounds read low 0.997 | S. cerevisiae deletion strains, locus YOR083W, strain WHI5, active compounds read low 0.973 | S. cerevisiae deletion strains, locus YOR106W, strain vam3, active compounds read low 0.977 | S. cerevisiae deletion strains, locus YOR136W, strain idh2, active compounds read low 0.987 | S. cerevisiae deletion strains, locus YOR144C, strain elg1, active compounds read low 0.987 | S. cerevisiae deletion strains, locus YOR184W, strain ser1, active compounds read low 0.978 | S. cerevisiae deletion strains, locus YOR231W, strain MKK1, active compounds read low 1.01 | S. cerevisiae deletion strains, locus YOR265W, strain rbl2, active compounds read low 0.996 | S. cerevisiae deletion strains, locus YOR270C, strain vph1, active compounds read low 0.989 | S. cerevisiae deletion strains, locus YOR290C, strain snf2, active compounds read low 0.997 | S. cerevisiae deletion strains, locus YOR316C, strain cot1, active compounds read low 0.983 | S. cerevisiae deletion strains, locus YPL051W, strain arl3, active compounds read low 0.995 | S. cerevisiae deletion strains, locus YPL055C, strain LGE1, active compounds read low 1.01 | S. cerevisiae deletion strains, locus YPL078C, strain atp4, active compounds read low 0.974 | S. cerevisiae deletion strains, locus YPL106C, strain sse1, active compounds read low 1.02 | S. cerevisiae deletion strains, locus YPL240C, strain hsp82, active compounds read low 1 | S. cerevisiae deletion strains, locus YPL241C, strain CIN2, active compounds read low 0.993 | S. cerevisiae deletion strains, locus YPL256C, strain CLN2, active compounds read low 1.02 | S. cerevisiae deletion strains, locus YPR119W, strain clb2, active compounds read low 0.979 | S. cerevisiae deletion strains, locus YPR141C, strain kar3, active compounds read low 0.981 | S. cerevisiae deletion strains, locus YPR163C, strain tif3, active compounds read low 0.98 | S. cerevisiae deletion strains, locus YPR167C, strain met16, active compounds read low 0.982 | S. cerevisiae deletion strains, strain wtn01, active compounds read low 0.983 | S. cerevisiae strains, strain wild type, active compounds read low 0.991
